# Measurements from PMC4336329 (PLoS ONE, 2015).
# Hit rate of the full screen: of about 310,000 compounds, about 14,000 (4.5%) showed an effect of 50% or more. Effects have a minus sign here. For the sample, strong results were picked, then their nearest neighbours and some compounds at random.
# Target: human ether-à-go-go-related gene (hERG) potassium channel (human, UniProt Q12809)
# Assay: primary screen, population patch clamp on CHO cells stably expressing hERG; higher = less effect of the substance
# 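Also: peak tail current of the secondary pulse compared with the same well before compound.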
# Sequence of human ether-à-go-go-related gene (hERG) potassium channel (Q12809 whole entry, looked up): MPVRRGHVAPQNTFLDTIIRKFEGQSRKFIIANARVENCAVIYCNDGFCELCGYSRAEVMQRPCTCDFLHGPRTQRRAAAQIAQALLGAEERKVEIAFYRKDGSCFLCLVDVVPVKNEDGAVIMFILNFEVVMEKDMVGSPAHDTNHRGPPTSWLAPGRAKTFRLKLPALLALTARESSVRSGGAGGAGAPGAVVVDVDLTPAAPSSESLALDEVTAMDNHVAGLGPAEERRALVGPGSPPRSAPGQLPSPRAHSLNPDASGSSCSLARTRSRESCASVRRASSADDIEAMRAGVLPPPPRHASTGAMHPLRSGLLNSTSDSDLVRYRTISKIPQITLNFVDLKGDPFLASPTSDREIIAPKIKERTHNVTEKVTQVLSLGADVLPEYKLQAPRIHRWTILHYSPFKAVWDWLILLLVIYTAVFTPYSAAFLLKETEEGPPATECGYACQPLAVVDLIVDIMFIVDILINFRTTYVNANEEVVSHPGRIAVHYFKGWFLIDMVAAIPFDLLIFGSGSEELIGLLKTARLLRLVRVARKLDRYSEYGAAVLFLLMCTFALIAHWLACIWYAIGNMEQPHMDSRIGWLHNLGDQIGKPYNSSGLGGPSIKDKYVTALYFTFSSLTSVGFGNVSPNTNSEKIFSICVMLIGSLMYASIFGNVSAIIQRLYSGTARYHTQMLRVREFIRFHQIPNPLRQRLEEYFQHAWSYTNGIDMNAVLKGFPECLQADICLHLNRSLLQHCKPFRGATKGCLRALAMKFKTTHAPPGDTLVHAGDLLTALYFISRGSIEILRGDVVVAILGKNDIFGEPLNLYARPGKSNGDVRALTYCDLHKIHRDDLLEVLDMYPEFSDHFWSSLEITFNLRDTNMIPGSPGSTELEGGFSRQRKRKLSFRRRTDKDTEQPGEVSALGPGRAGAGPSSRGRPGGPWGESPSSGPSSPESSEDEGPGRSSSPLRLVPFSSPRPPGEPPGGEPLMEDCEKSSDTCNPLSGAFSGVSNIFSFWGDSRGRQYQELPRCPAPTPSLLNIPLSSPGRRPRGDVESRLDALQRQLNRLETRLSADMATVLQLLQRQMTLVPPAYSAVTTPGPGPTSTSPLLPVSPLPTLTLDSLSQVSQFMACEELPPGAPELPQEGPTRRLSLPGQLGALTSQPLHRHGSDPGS
row,SMILES,"hERG current change (%, negative = inhibition) at 10uM [%]"
1,COc1cccc(CN2CCN(C3CCN(c4cccc(C)c4C)CC3)CC2CCO)c1 (stereo not drawn),-66.2
2,CCOCCCNCC(O)c1ccccc1.O=C(O)C(=O)O (stereo not drawn),3.55
3,CCOC(=O)Nc1cccc(C(=O)O)c1,8.63
4,O=C(N/N=C/c1cn(-c2ccccc2)nc1-c1cccnc1)c1ccccc1,-60.7
5,O=C(CSc1cccc[n+]1[O-])Nc1cc(S(=O)(=O)N2CCOCC2)ccc1N1CCOCC1,16
6,C/C=C(/C)C(=O)O[C@@H]1c2c(ccc3ccc(=O)oc23)O[C@@H]1C(C)(C)OC(=O)/C(C)=C\C,-0.936
7,CCNC(=O)COc1ccc(-c2ccccc2)cc1,-19.4
8,CC1=Nc2ccccc2N=C(NC(=O)/C=C/C(=O)O)C1c1ccccc1 (stereo not drawn),2.53
9,Fc1ccc(N/N=C(/c2ccccc2)c2ccccn2)cc1,-12.5
10,N#CCCN(C(=O)Nc1ccc(Cl)c(Cl)c1)c1ccccc1,-0.506
11,CN1CCN(CCN2CCn3c2nc2ccccc23)CC1.Cl,-7.38
12,COc1cccc(NC(=O)COc2c(F)c(F)c(C(F)(F)F)c(F)c2F)c1,8.02
13,CC(C)(C)C1CCC(OC(=O)C[N+]2(C)CCCCC2)CC1.[I-] (stereo not drawn),23.1
14,COC(=O)c1ccc(CN2CCCC(CO)(Cc3ccc(F)cc3F)C2)cc1 (stereo not drawn),-42.3
15,CC(C)C[C@@]12C(=O)N(c3cccc(Cl)c3)C(=O)N1[C@H](c1ccc(Br)cc1)[C@@H]1C(=O)N(C(C)(C)C)C(=O)[C@@H]12,22.7
16,CCC1CCc2sc(C(=O)NCc3ccccn3)cc2C1 (stereo not drawn),-3.79
17,Cc1ccc(C(=O)N2CCN(c3ccc(C(F)(F)F)cn3)CC2)cc1,-0.62
18,COc1ccc(Nc2nccc(-c3ccc(C#N)cc3)n2)cc1,1.36
19,Cc1cccc2sc(N(CCCN3CCOCC3)C(=O)CS(=O)(=O)c3ccc(F)cc3)nc12.Cl,-16.9
20,CN(Cc1ccccc1)C(=O)CSc1nnc(-c2ccco2)n1-c1ccccc1,-80.2
21,CCOc1cc(/C=C2/C(=O)ON=C2C)ccc1OCc1ccccc1F,10.6
22,CC1CCCN(CCOCCSc2ccccc2)C1.O=C(O)C(=O)O (stereo not drawn),-34.5
23,CCOC(=O)C1=C(C)N(C)C(=O)NC1c1ccccc1OC (stereo not drawn),-12.1
24,O=C(O)c1ccc(NC(=O)c2cccs2)cc1,10.1

row,SMILES,"hERG current change (%, negative = inhibition) at 10uM [%]"
1,COc1ccc2c(c1)[nH]c1c(=O)n(CCN(C)C)cnc12,-34.1
2,CCCCCCCCCCCCCCCCn1cc[n+](C)c1.[Br-],-18.4
3,Cc1c(C)n(-c2ccccc2)c2ncnc(NCCCN(C)C)c12,0.841
4,COc1ccccc1Nc1nc(N)nc(CSC(=S)N2CCCCC2)n1,0.598
5,N#Cc1nc(Cc2cccc3ccccc23)oc1NCCCN1CCOCC1,-26.3
6,Cc1ccc(-c2nn3nnnc3c3ccccc23)cc1,14.3
7,COC(=O)c1ccc(CN2C(=O)NC3(CCCCC3C)C2=O)o1 (stereo not drawn),-11.4
8,CC(=O)N(Cc1ccc(Br)cc1)c1cccc(C)c1C,3.64
9,O=C(NN1CC(C(=O)OCc2ccc(Cl)cc2Cl)CC1=O)c1ccccc1 (stereo not drawn),-16.5
10,COc1ccc(-n2nc3c(N4CCC(C(=O)N5CCCCCC5)CC4)nnc(C)c3c2C)cc1,-53.7
11,CC(=O)c1cc(CN2CCN(C3CCCCC3)C(CCO)C2)cs1 (stereo not drawn),-17.2
12,Cl.c1ccc2c(c1)oc1c(NCCCN3CCOCC3)ncnc12,-22.4
13,CCC(C)NCC(O)(c1ccc(Cl)cc1)c1ccc(Cl)cc1 (stereo not drawn),-37.7
14,Cc1cc2cc(CN(CCCO)S(=O)(=O)c3cccc4nsnc34)c(=O)[nH]c2cc1C,0.493
15,CCCCCSc1cc(O)c(C(CNC)C(C)C)cc1OC.O=C(O)/C=C\C(=O)O (stereo not drawn),-12.9
16,CCOc1ccccc1NC(=O)COC(=O)C(Cc1ccccc1)NC(=O)c1ccco1 (stereo not drawn),-8.33
17,CCc1ccc2oc(-c3cc(N=Cc4cccc(OC)c4O)ccc3O)nc2c1,24.3
18,CCc1cccc(NC(=O)CCc2c(C)nn(-c3ccc(N4CCCCC4)nn3)c2C)c1,-19
19,CCCCC(=O)Nc1ccc(N2CCN(C(=O)c3ccco3)CC2)cc1,-18.1
20,c1ccc(-c2nc(C3CCCCC3)no2)cc1,-0.00972
21,CCOCCCNC(=S)N1CCCN(c2nc3cc(C)ccc3cc2C#N)CC1,-30.9
22,CC1CCCCN1Cc1c(O)ccc2c(=O)c(-c3ccccc3)coc12 (stereo not drawn),-38.2
23,COc1ccc(S(=O)(=O)N2CCC(N3CCN(Cc4ccccc4)CC3)CC2)cc1.O=C(O)C(=O)O,-39.2
24,CC1=C(C)CC(C(=O)NCCc2ccccc2)C(C(=O)O)C1 (stereo not drawn),-10.8

row,SMILES,"hERG current change (%, negative = inhibition) at 10uM [%]"
1,Cc1cc(NC(=O)C2CCCN(S(=O)(=O)c3c(C)noc3C)C2)no1 (stereo not drawn),-0.534
2,CCCCNC(=O)C(C#N)c1nc2ccccc2nc1N1CCN(c2ccccc2F)CC1 (stereo not drawn),4.79
3,CCCSc1cc(N2CCN(C)CC2)nc(-c2ccc(OC)cc2)n1.Cl,-29.2
4,CCN1CCN(C(=O)CS(=O)Cc2nc(-c3cccc(C)c3)oc2C)CC1 (stereo not drawn),3.36
5,O=C(NCC1CCCO1)C1CCN(C2CCN(Cc3ccco3)CC2)CC1 (stereo not drawn),-51
6,COc1ccc(CN(CCC(c2ccc(F)cc2)C2CCOC(C)(C)C2)C(=O)c2ccco2)cc1 (stereo not drawn),-52.1
7,CCCCC(O)(CCN1CCOCC1)c1ccc(Cl)cc1.Cl (stereo not drawn),-66.5
8,COc1ccc([C@H]2CC(=O)C=C(c3cccc(CO)c3)C2)cc1OC,-63.6
9,CC(C)CCOP(=O)(c1ccc(N(C)C)cc1)C(O)c1ccc(C(C)C)cc1 (stereo not drawn),11.7
10,CN(C)CCN(C(=O)CN1C(=O)c2ccccc2C1=O)c1nc2cc3c(cc2s1)OCCO3.Cl,-53.8
11,COc1ccc(CC(=O)Nc2cc(Cl)ccc2O)cc1,-1.45
12,COc1ccc(NC(=O)CN2C(=O)NC(c3ccccc3)(c3ccccc3)C2=O)cc1,-55
13,Br.COC(=O)CN1C2=NCCCN2c2ccccc21,-11.8
14,Cc1ccc(-n2cc(-c3ccccc3)c3c(N4CCN(C)CC4)ncnc32)cc1,-9.95
15,COc1ccc2cc(C(=O)C3CCCN(C(=O)CCc4ccccn4)C3)ccc2c1 (stereo not drawn),-45.2
16,COc1ccc(C2NS(=O)(=O)OCC2C)cc1 (stereo not drawn),16.4
17,CN1/C(=C/C2CC(=O)NC2=O)C(C)(C)c2ccccc21 (stereo not drawn),3.26
18,O=C(CCC(=O)Nc1ccccc1Cl)N/N=C/c1ccccc1,16.5
19,CCOC(=O)C1=C(C)NC(=O)CC1c1ccccc1 (stereo not drawn),-0.777
20,O=C(c1ccc(F)cc1)C1CCN(Cc2ccc(F)cc2)CC1,-47.7
21,CCOC(=O)/C=C(\C)Sc1cc(=O)oc2ccccc12,-40.4
22,CCc1cccc(NC(=O)COc2ccccc2)c1,-8.01
23,CCc1ccc(/C=C2\SC(=S)N(CCCC(=O)Nc3nccs3)C2=O)cc1,8.83
24,Cc1ccccc1OCC(=O)N/N=C/c1cccn1C,7.04

row,SMILES,"hERG current change (%, negative = inhibition) at 10uM [%]"
1,CCOC(=O)C1CCCN(C(=O)c2sc3nc(-c4ccc(F)cc4)cn3c2C)C1 (stereo not drawn),-72.9
2,Cc1ccc(NC(=O)CSc2nc(=O)n(CCCN(C)C)c3c2CCC3)c(C)c1,-50.6
3,COc1cc2cc(CCOC(=O)c3ccc(C#N)cc3)oc(=O)c2cc1OC,-37.9
4,CCOc1ccccc1CN1CCN(C2CCN(c3ccccc3F)CC2)CC1CCO (stereo not drawn),-71.6
5,Cc1nc(N2CCN(S(=O)(=O)c3ccc(F)cc3)CC2)c2c(C)c(C)sc2n1,-6.58
6,CC1(C)C(=O)N(c2ccccc2Cl)C(=O)c2ccccc21,-18.2
7,CC(C)c1cc(=O)n2[nH]c(SCc3ccccc3Cl)nc2n1,23.7
8,COc1cccc(-c2cc(CC3(O)CCN(CCCc4ccccc4)CC3)on2)c1,-89.1
9,CCOC(=O)C1CCCN(CCC(C)c2ccccc2)C1 (stereo not drawn),-36.5
10,Cc1ccc(CNC(=O)CCN2C(=O)[C@@H]3Cc4ccccc4CN3C2=O)cc1,-40.5
11,O=C(N/C(=C\c1ccccc1Cl)C(=O)N1CCOCC1)c1ccc([N+](=O)[O-])cc1,-66
12,CCCOc1ccc(C(=O)Nc2ccc3c(c2)OCO3)cc1,16.1
13,Br.CCc1ccc(C2=CSC3=NCCN23)cc1,-14.7
14,COC(=O)CCC(=O)OC1(C)C(=O)C=C2C=C(C3CC3)N(C(CO)CO)C=C2C1=O (stereo not drawn),5.72
15,CCOC(=O)N1CCN(c2cc(N3CCOCC3)c(F)cc2[N+](=O)[O-])CC1,-18.2
16,O=C1c2ccccc2C(=O)C1c1ccc2ccccc2n1,-13.4
17,CNC(=O)COC(=O)c1cccc(S(=O)(=O)N2CCN(c3ccc(F)cc3)CC2)c1,-0.232
18,CCCN(CCC)C1=CC(=[N+]2CCCC2)CC(C)(C)C1.[I-],-72.4
19,Cc1cccn2c(=O)c3cc(C(=O)NC4CCCC4)c(=N)n(Cc4ccc(F)cc4)c3nc12,-68.2
20,Cc1cc(C)nc(NS(=O)(=O)c2ccc(N/C=C/C(=O)c3ccc(Cl)c(Cl)c3)cc2)n1,25.6
21,O=c1[nH]c(O)c(C=Nc2ccccc2Oc2ccccc2)c(=O)[nH]1,15.9
